From PubChem BioAssay AID2535 (National Center for Advancing Translational Sciences (NCATS), 2010) come the findings set out here.

SMILES strings stand for the structures. Activity calls are given as the source filed them. Calls come from the whole dose curve; as a rule, active = well fitted curve in the direction sought with a large enough effect; inconclusive = small, poorly fitted or top-dose-only effect, or effect the other way, or another doubt; inactive = no such curve, though single readings can be large or run the other way.

Pyruvate kinase PKLR (Homo sapiens), sequence (P30613 whole entry, looked up): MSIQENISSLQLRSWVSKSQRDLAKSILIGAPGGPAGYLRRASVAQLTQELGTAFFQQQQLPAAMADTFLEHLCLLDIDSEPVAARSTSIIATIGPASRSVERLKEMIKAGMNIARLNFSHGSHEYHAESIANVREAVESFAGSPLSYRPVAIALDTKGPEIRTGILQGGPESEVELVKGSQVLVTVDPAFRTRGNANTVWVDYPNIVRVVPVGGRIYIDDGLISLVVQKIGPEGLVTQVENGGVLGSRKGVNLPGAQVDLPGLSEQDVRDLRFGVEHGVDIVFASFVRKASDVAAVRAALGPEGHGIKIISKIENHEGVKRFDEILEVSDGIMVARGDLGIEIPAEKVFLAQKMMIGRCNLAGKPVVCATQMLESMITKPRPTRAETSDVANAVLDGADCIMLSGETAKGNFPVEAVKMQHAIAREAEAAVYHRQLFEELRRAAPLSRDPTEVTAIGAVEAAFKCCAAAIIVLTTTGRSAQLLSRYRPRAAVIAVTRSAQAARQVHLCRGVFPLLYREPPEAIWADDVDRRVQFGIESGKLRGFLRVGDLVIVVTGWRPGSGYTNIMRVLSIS

The experiment deals with Pyruvate kinase PKLR (Homo sapiens) (UniProt P30613). In words: Secondary Concentration-Response Assay for Activators of Human Liver Pyruvate Kinase: for Probe SAR. The following applies: purified hPK-L, ATP production, Kinase-Glo luminescence; series mostly up to 58.3 µM. An excerpt:
NIH Chemical Genomics Center [NCGC]
Matthew G. Vander Heiden, M.D., Ph.D. [Harvard Medical School, 77 Avenue Louis Pasteur, Boston, MA 02115]
Human pyruvate kinase liver (hPK-L) enzyme was supplied as a highly purified (>95% pure) preparation from Harvard Medical School and assayed for its ability to generate ATP from ADP using phosphoenolpyruvate (PEP) as a substrate. ATP generation was detected in a coupled reaction by luciferase-mediated luminescence, an ATP-dependent process. Pyruvate kinase substrates, PEP and ADP, were present in the assay at Km and approximately 10-fold below Km respectively. The enzyme was assayed at an intermediate level of activity to screen for both inhibitors and activators.
NCGC Assay Protocol Summary for L-isoform:
Three uL of substrate mix (at r.t.) in assay buffer (50 mM Imidazole pH7.2, 50 mM KCl, 7 mM MgCl2, 0.01% Tween 20, 0.05% BSA) was dispensed into white solid bottom 1,536 well microtiter plates so that the final concentrations of substrates in the assay were 0.1 mM ADP and 0.5 mM PEP. 23 nL of compound were delivered by a pin tool and 1 uL of enzyme mix (final concentration of 0.1 nM) in assay buffer (4 degree Celsius) was added. Plates were incubated at room temperature for 1 hour. Two uL of detection mix (Kinase-Glo, Promega; at 4 degree Celsius protected from light) was added and luminescence read by a ViewLux (Perkin Elmer) at 1 second exposure/plate. Data were normalized to the uninhibited (row 31). Additionally, a no enzyme and 5-fold enzyme control was dispensed in row 32, split equally between the two conditions.
For orientation: Kinase-Glo reads ATP consumption through a luciferase reaction.
On to `COc1ccc(-c2nc3ccccn3c2Nc2ccccc2C)cc1`, for which the compound was called inactive.

Turning to `O=C1c2ccccc2C(=O)N1c1cncc2ccccc12`, the compound was classed as inactive.

For `CC(=O)N1CCc2cc(S(=O)(=O)Nc3ccc(C)c(C)c3)ccc21`, the compound was classed as inactive.

As to `O=S1(=O)N=C(Oc2ccc(Cl)cc2)c2ccccc21`, the compound was called inactive.

As for `Cc1cc(NS(=O)(=O)c2ccc3c(c2)CCC(=O)N3)ccc1Cl`, the call was inactive.

For `O=C1CCc2cc(S(=O)(=O)Nc3ccc(-c4ccccc4)cc3)ccc2N1`, the compound was called inactive.

Regarding `Nc1cc(S(=O)(=O)N2CCN(S(=O)(=O)c3ccc4c(c3)OCCO4)CC2)ccn1`, the compound was called inactive.

As to `CSc1cc2c(s1)c1cnn(Cc3cccc(O)c3)c(=O)c1n2C`, the result was inactive.

Take `Cc1cccc(OC2=NS(=O)(=O)c3ccccc32)c1`: the result was inactive.

As to `O=S1(=O)N=C(Oc2ccccc2Cl)c2ccccc21`, the compound was classed as inactive.

In the case of `Cc1cc(NS(=O)(=O)c2ccc3c(c2)CCC(=O)N3)ccc1F`, the compound was called inactive.

For `Cc1ccc(N2C(=O)c3ccccc3C2=O)c(C)c1`, the compound was called inactive.

Consider `Cn1c2cc(S(C)=O)sc2c2cnn(Cc3cccc(O)c3)c(=O)c21` (stereo not given), for which the compound was classed as inactive.

On to `COc1ccc(NS(=O)(=O)c2ccc3c(c2)CCC(=O)N3)cc1`, for which the result was inactive.

Consider `Nc1cccc(S(=O)(=O)N2CCCN(S(=O)(=O)c3ccc4c(c3)OCCO4)CC2)c1`, for which the compound was classed as inactive.

Regarding `Cc1ccc(NS(=O)(=O)c2cc3c(cc2F)NC(=O)CC3)cc1Cl`, the outcome was inactive.

Turning to `Cc1ccc(NS(=O)(=O)c2ccc3c(c2)CC(=O)N3)cc1C`, the outcome was inactive.

For `O=C1CCc2cc(S(=O)(=O)Nc3cc(F)cc(Cl)c3)c(F)cc2N1`, the compound was classed as inactive.

In the case of `O=C1c2ccccc2C(=O)N1c1noc2ccccc12`, the call was inactive.

Turning to `COc1cc(F)c(S(=O)(=O)N2CCCN(S(=O)(=O)c3cccc(N)c3)CC2)c(F)c1`, the compound was classed as inactive.

Turning to `O=C1c2ccccc2C(=O)N1c1cccc(Cl)c1`, the compound was called inactive.

As for `Cc1ccc(NS(=O)(=O)c2cc3c(cc2Cl)NC(=O)C3)cc1C`, the outcome was inactive.

Take `O=C1CCc2cc(S(=O)(=O)Nc3cccnc3)ccc2N1`: the result was inactive.

Turning to `Cc1ccc(Cl)cc1NS(=O)(=O)c1cc2c(cc1F)NC(=O)CC2`, the compound was called inactive.

On to `Cc1ccc(NS(=O)(=O)c2cc3c(cc2N2CCCCC2)NC(=O)CC3)cc1C`, for which the outcome was inactive.

With `CCNc1cccc(S(=O)(=O)N2CCN(S(=O)(=O)c3ccc4c(c3)OCCO4)CC2)c1`, the compound was called inactive.

As to `O=C1CCc2cc(S(=O)(=O)Nc3cccc(Br)c3)ccc2N1`, the result was inactive.

With `COc1cccc(Cn2ncc3c4sc(SC)cc4n(C)c3c2=O)c1`, the result was inactive.

Regarding `Cc1ccc(Nc2c(-c3ccsc3)nc3c(C)cccn23)cc1`, the compound was classed as inactive.

Take `O=C1c2ccccc2C(=O)N1c1cc(=O)c2ccccc2[nH]1`: the call was inactive.

As to `Cc1ccc(NS(=O)(=O)c2ccc3c(c2)CCC(=O)N3)cc1`, the outcome was inactive.

For `O=C1c2ccccc2C(=O)N1c1ncccc1O`, the call was inactive.

Consider `Cc1ccc2nc(-c3cccs3)c(Nc3ccccc3)n2c1`, for which the result was inactive.

As to `O=C1c2ccccc2C(=O)N1c1cccc2ncccc12`, the compound was called inactive.

With `O=S(=O)(c1ccc2c(c1)OCCO2)N1CCN(S(=O)(=O)c2c(F)cccc2F)CC1`, the call was inactive.

Regarding `Cc1ccc(Nc2c(-c3ccc(C)s3)nc3ccccn23)cc1`, the compound was called inactive.

As to `Cc1ccc(NS(=O)(=O)c2ccc3c(c2)CCN(C(=O)C(F)(F)F)C3)cc1C`, the outcome was inactive.

Regarding `Cc1ccc(NS(=O)(=O)c2ccc3c(c2)CCO3)cc1C`, the outcome was inactive.

As for `O=C1CCc2cc(S(=O)(=O)Nc3ccc(F)c(Cl)c3)ccc2N1`, the call was inactive.

As for `CNc1cccc(S(=O)(=O)N2CCCN(S(=O)(=O)c3ccc4c(c3)OCCO4)CC2)c1`, the outcome was inactive.
